Inconclusive results are not listed. Calls of active or inactive are those of the source. Unless noted, calls come from the whole dose curve.

Experiment [1] concerns the target Bile acid receptor (Homo sapiens) (UniProt Q96RI1). Description: qHTS assay for small molecule antagonists of farnesoid X receptor signaling (AID 588526). Note: % is set by controls: 0 for no effect and ±100 for the full control effect. In a few lines:
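Beta-lactamase reporter antagonist mode: HEK293T FXR-UAS-bla cells, titrated compound, CDCA stimulation, 16 h 37 C, CCF4 dye 2 h RT. Data normalized to CDCA 50 uM and DMSO; Hill-fit IC50.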
For orientation: In qHTS, concentration-response curves come from the screen itself.

The target is the same in experiment [2]. The experiment is described as follows: qHTS assay for small molecule agonists of farnesoid X receptor signaling (AID 588527).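 Note: series mostly up to about 77 µM; 0% = vehicle basal and 100% = reference agonist.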 To be noted: HEK293T FXR-UAS-bla, beta-lactamase ratio, 16 h; activation: stronger effect = higher value. The gist of the method:
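Quantitative HTS used FXR-UAS-bla HEK293T cells with 16 h compound incubation at 37 C. EC50 values came from concentration-response curves normalized to chenodeoxycholic acid.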

Experiment [3] addresses Glucocorticoid receptor (Homo sapiens) (UniProt P04150). Description: qHTS assay for small molecule agonists of glucocorticoid receptor signaling (AID 588532; active = well fitted curve in the direction sought with a large enough effect in the signal ratio, with a control signal flat; the % refers to the signal ratio;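 note: 100% = dexamethasone at 0.1 µM and 0% = DMSO only wells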). The note with it: HeLa MMTV-bla, beta-lactamase ratio, agonist, 18 h; activation: stronger effect = higher value, percent of dexamethasone control, DMSO zero. The gist of the method: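 Using MMTV-bla HeLa cells in medium with 1% stripped FBS and 25 mM HEPES, compounds were titrated and incubated overnight-length (18 h). Beta-lactamase cleavage of CCF4 was quantified by dual-emission fluorescence.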

The target in experiment [4] is Peroxisome proliferator-activated receptor delta (Homo sapiens) (UniProt Q03181). The experiment is described as follows: qHTS assay for small molecule agonists of peroxisome proliferator-activated receptor delta signaling (AID 588534).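 Note: 0% = DMSO basal wells and 100% = positive control agonist at 10 µM.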 In a few lines: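 Cell-based beta-lactamase reporter assay run in agonist mode: cells seeded and incubated 5 hrs at 37 C, compounds added and incubated 18 hrs at 37 C. CCF4 dye fluorescence read after 2 hrs at RT; EC50 and efficacy from Hill fits.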

Experiment [5] is described as follows: qHTS assay for small molecule antagonists of peroxisome proliferator-activated receptor delta signaling (AID 588535).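 Note: cells co-treated with a PPAR-delta agonist as stimulator during compound exposure.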 The note with it: HEK293T PPARd-UAS-bla, beta-lactamase FRET ratio, 18 h; 460 nm channel. In a few lines:
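Cell-based beta-lactamase assay in antagonist mode: 4000 HEK293T PPAR-delta-UAS-bla cells per well, 5 hr preincubation then 18 hr compound incubation at 37 C. IC50 obtained by Hill equation fitting.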

The target of experiment [6] is Vitamin D3 receptor (Homo sapiens) (UniProt P11473). The experiment is described as follows: qHTS assay for small molecule antagonists of vitamin D receptor signaling (AID 588541).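 Note: receptor activated by calcitriol during compound treatment; series mostly up to about 77 µM; % is set by controls: 0 for no effect and ±100 for the full control effect.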 In a few lines: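 Antagonist-mode beta-lactamase reporter assay: HEK293T VDR-UAS-bla cells were exposed to titrated compound alongside 1-alpha,25-dihydroxyvitamin D3 at 3 nM final for 16 h. Values were normalized to the 50 nM agonist control and DMSO basal, with IC50 and efficacy from Hill equation fits.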

The target is the same in experiment [7]. Description: qHTS assay for small molecule agonists of vitamin D receptor signaling (AID 588543).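 Note: 0% = DMSO basal and 100% = reference agonist control.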 In a few lines:
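qHTS in agonist mode: compound titrations stimulate a VDR-driven β-lactamase reporter in HEK293T cells over 16 h at 37 °C. Response normalized to 50 nM 1α,25-dihydroxyvitamin D3 = 100%, DMSO = 0%; Hill fitting gives EC50 and maximal response.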

The target of experiment [8] is Retinoic acid receptor RXR-alpha (Homo sapiens) (UniProt P19793). Description: qHTS assay for small molecule agonists of retinoid X receptor alpha signaling (AID 588544).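 Note: 0% = DMSO basal wells and 100% = reference agonist.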
For experiment [9], the target named is Thyroid hormone receptor beta (Homo sapiens) (UniProt P10828). The experiment is described as follows: qHTS assay for small molecule agonists of thyroid hormone receptor beta signaling (AID 588545). In a few lines:
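Agonist activity was read as beta-lactamase CCF4 fluorescence (405 ex, 460/530 em), scaled between DMSO (0%) and 10 nM T3 (100%), then Hill-fitted for EC50 and efficacy. HEK 293 TR-UAS-bla cells in 2% charcoal/dextran FBS medium were exposed 18 h at 37 C.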

The nature of experiment [10]: qHTS assay for small molecule antagonists of retinoid X receptor alpha signaling (AID 588546; active = well fitted inhibition curve with a large enough effect in the signal ratio, with a control signal flat, not every such curve was filed as active; the % refers to the signal ratio;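 note: cells stimulated with 9-cis-retinoic acid as agonist; % is set by controls: 0 for no effect and ±100 for the full control effect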). The note with it: HEK293T RXRa-UAS-bla, beta-lactamase ratio, antagonist mode; measured here: W530 green channel, cytotoxicity proxy. In a few lines:
(§1)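 Beta-lactamase reporter inhibition, read as CCF4 fluorescence ratio (ex 405, em 460/530 nm) after 2 h at RT. HEK293T UAS-bla cells, 2500/well, were stimulated with 9-cis-RA at 500 or 100 nM final alongside test compound for 18 h at 37 C.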

Experiment [11] concerns the target Retinoic acid receptor RXR-alpha (Homo sapiens) (UniProt P19793). Described as above. The note with it: HEK293T RXRa-UAS-bla, beta-lactamase ratio, antagonist mode. In a few lines: as §1
For experiment [12], the target named is Thyroid hormone receptor beta (Homo sapiens) (UniProt P10828). The experiment is described as follows: qHTS assay for small molecule antagonists of thyroid hormone receptor beta signaling (AID 588547; active = well fitted inhibition curve with a large enough effect in the signal ratio, with a control signal flat, not every such curve was filed as active; the % refers to the signal ratio;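 note: cells stimulated with 0.4 nM T3 agonist during compound exposure; series mostly up to about 77 µM; % is set by controls: 0 for no effect and ±100 for the full control effect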). To be noted: TR-UAS-bla HEK293, beta-lactamase ratio, antagonist mode, 18 h. In a few lines:
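Inhibition of T3-driven (0.4nM final) beta-lactamase reporter activity was measured over 0.59 nM to 92 uM compound after 18 h at 37 C. The cells were GripTite HEK293 TR-UAS-bla in charcoal/dextran-stripped serum, with CCF4 ratio read-out and IC50 from Hill fits.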

The nature of experiment [13]: qHTS assay for small molecule activators of the p53 signaling pathway (AID 651743; active = well fitted activation curve with a large enough effect in the signal ratio, not every such curve was filed as active; the % refers to the signal ratio; note: series mostly up to about 92 µM; % of control where 0% means no effect). To be noted: HCT-116 p53RE-bla, beta-lactamase FRET ratio, 16 h; activation: stronger effect = higher value. The gist of the method:
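Screen for p53 pathway agonists uses stably transfected p53RE-bla HCT-116 cells, 4,000 per well, treated 16 h at 37 C with compounds in DMSO.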

Experiment [14] is described as follows: qHTS assay for small molecule activators of the nuclear factor-kappa B (NF-kB) signaling pathway (AID 651749; active = well fitted activation curve with a large enough effect in the signal ratio; the % refers to the signal ratio; note: series mostly up to about 77 µM; % of control where 0% means no effect). To be noted: NF-kB-bla ME-180 cells, beta-lactamase FRET ratio, 16 h; activation: stronger effect = higher value. In a few lines:
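Stably transfected ME-180 line; NF-kB response element upstream of beta-lactamase. Treatment: compound or DMSO, 16 hr. Detection: fluorescent FRET substrate.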

The nature of experiment [15]: qHTS assay for environmental chemicals that activate the Aryl hydrocarbon Receptor (AhR) signaling pathway (AID 651777; active = well fitted curve in the direction sought with a large enough effect; an effect the other way counts as inactive or inconclusive; note: nearly all actives have a fitted effect of over 15% in size; note: potency is the fitted concentration of half-maximal effect; for activation: % of control where 0% means no effect). The note with it: 1A2-DRE human hepatoma cells, luciferase, 24 h; activation: stronger effect = higher value. In a few lines: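 Luminescence (One-Glo, 30 min, room temperature) reports AhR-driven luciferase in stably transfected human hepatoma cells bearing DRE and CYP1A2 promoter. Cells (1,200/well) were treated with compound for 24 hr at 37 C in qHTS format.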

Experiment [16] has as its target Peroxisome proliferator-activated receptor alpha (Homo sapiens) (UniProt Q07869). Description: qHTS assay for small molecule agonists of the peroxisome proliferator-activated receptor alpha (PPARalpha) signaling pathway (AID 651778; active = well fitted curve in the direction sought with a large enough effect; an effect the other way counts as inactive or inconclusive; note: % of control where 0% means no effect). To be noted: PathHunter PPARalpha complementation, chemiluminescence, 6 h; max response: stronger effect = higher value. In a few lines:
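Chemiluminescence from complemented enzyme reported PPARalpha activation in cells after 6 hr of compound treatment at 37 C. The detection reagent was incubated for 60 min at room temperature, and compounds were scored as agonists.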

The nature of experiment [17]: qHTS assay for small molecule agonists of the antioxidant response element (ARE) signaling pathway measured by Nrf2-dependant transcriptional activity (AID 720636; active = well fitted curve in the direction sought with a large enough effect in the repeat runs; an effect the other way counts as inactive or inconclusive; note: potency is the fitted concentration of half-maximal effect; for activation: % of control where 0% means no effect). The gist of the method: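 Nrf2-dependent transcription read as ONE-Glo luciferase signal from ARE-luc HepG2 reporter cells after 16 hr compound treatment at 37 C, 5% CO2, in assay medium with 1% dialyzed FBS.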

A short description of experiment [18]: qHTS assay for small molecule agonists of the antioxidant response element (ARE) signaling pathway measured by Nrf2-dependant transcriptional activity - cell viability counter screen (AID 720653; active = well fitted curve in the direction sought with a large enough effect in the repeat runs; an effect the other way counts as inactive or inconclusive; note: % is set by controls: 0 for no effect and ±100 for the full control effect). The note with it: ARE-bla HepG2 viability, CellTiter-Glo ATP luminescence, 16 h; max response: stronger effect = lower value. The gist of the method:
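Cytotoxicity counter screen: intracellular ATP quantified by CellTiter-Glo luminescence in the same ARE-bla HepG2 plates, after 16 h compound exposure and a 2 h beta-lactamase substrate step.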

Experiment [19] is described as follows: qHTS assay for cell viability of HEK293 cells (AID 743288; active = well fitted curve in the direction sought with a large enough effect; an effect the other way counts as inactive or inconclusive; note: % is set by controls: 0 for no effect and ±100 for the full control effect; nearly all actives have a fitted effect of over 50% in size). To be noted: ATP luminescence (CellTiter-Glo), 18 h; max response: stronger effect = lower value. The gist of the method: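 The Tox21 protocol used parental HEK293 cells treated for 18 h at 37 C with compounds delivered by pintool; ATP-coupled luminescence after 30 min at room temperature gave viability.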

The nature of experiment [20]: qHTS assay for cell viability of the p53RE-bla HCT-116 cell line (AID 743292; active = well fitted curve in the direction sought with a large enough effect; an effect the other way counts as inactive or inconclusive; note: % is set by controls: 0 for no effect and ±100 for the full control effect; nearly all actives have a fitted effect of over 55% in size). In a few lines:
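ATP-based luminescent viability (CellTiter-Glo, 30 min RT) after 16 h compound treatment at 37 C of p53RE-bla HCT-116 cells, seeded at 4,000 cells/well and rested 5 h before dosing.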

Chain of Peroxisome proliferator-activated receptor delta (Homo sapiens) (Q03181 whole entry, looked up): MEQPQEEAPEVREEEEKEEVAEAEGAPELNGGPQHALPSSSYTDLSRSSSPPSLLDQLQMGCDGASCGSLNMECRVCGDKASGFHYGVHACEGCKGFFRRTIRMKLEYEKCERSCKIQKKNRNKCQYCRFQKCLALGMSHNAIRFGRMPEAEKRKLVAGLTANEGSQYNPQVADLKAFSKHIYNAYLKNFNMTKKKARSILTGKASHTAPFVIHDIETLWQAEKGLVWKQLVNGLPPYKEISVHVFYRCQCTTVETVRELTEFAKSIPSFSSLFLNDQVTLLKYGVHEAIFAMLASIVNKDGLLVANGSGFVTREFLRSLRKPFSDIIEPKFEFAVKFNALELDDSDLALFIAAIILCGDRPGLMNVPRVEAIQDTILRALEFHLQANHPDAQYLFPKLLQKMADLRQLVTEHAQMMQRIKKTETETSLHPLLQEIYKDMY
Chain of Thyroid hormone receptor beta (Homo sapiens) (P10828 whole entry, looked up): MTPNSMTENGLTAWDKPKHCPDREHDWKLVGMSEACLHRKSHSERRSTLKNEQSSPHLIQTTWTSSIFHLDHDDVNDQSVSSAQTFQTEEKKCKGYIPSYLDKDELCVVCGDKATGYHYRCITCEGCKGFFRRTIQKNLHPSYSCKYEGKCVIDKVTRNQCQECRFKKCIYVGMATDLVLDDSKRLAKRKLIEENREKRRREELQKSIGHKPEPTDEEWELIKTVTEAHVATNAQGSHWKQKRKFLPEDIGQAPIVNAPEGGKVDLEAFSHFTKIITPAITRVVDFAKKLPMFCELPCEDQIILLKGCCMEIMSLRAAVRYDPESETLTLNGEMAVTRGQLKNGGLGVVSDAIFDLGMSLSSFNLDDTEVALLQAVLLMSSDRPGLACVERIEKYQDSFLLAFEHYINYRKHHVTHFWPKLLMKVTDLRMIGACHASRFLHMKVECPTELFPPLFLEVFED
Chain of Bile acid receptor (Homo sapiens) (Q96RI1 whole entry, looked up): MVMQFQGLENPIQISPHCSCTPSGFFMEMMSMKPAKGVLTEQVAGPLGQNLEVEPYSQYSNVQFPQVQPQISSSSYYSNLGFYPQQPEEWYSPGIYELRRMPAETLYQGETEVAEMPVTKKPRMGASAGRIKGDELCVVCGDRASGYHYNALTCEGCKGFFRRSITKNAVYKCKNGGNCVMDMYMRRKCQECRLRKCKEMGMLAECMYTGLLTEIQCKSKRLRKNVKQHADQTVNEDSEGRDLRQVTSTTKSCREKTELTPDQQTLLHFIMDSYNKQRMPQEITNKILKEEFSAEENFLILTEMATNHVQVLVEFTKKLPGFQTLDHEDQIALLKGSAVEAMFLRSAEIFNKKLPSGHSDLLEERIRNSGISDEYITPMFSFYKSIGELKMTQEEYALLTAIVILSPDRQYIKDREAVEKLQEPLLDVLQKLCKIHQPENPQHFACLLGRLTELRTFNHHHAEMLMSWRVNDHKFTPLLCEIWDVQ
Chain of Vitamin D3 receptor (Homo sapiens) (P11473 whole entry, looked up): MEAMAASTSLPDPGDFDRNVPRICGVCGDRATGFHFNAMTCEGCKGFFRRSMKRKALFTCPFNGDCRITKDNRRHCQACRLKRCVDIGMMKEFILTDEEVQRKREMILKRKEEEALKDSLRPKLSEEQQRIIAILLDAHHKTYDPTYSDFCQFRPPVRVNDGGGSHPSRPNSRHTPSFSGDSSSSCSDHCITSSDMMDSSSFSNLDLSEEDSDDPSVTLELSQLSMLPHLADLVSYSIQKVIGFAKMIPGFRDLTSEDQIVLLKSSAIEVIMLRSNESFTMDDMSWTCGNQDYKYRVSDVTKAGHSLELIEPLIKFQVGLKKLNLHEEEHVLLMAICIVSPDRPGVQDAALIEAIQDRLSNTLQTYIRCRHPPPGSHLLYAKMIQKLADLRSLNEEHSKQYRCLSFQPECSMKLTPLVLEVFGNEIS
Chain of Retinoic acid receptor RXR-alpha (Homo sapiens) (P19793 whole entry, looked up): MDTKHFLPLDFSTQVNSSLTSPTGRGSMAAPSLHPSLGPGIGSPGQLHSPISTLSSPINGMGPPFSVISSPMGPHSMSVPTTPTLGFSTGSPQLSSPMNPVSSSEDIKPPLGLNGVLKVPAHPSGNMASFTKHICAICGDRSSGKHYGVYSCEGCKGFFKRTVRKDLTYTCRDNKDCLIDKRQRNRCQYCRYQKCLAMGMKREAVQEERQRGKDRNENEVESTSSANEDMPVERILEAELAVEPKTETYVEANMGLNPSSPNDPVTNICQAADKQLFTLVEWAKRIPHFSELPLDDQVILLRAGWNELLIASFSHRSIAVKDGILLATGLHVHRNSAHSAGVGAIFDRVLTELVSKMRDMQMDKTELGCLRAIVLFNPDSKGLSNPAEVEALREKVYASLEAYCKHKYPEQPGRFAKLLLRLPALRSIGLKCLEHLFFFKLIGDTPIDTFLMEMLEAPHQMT
Chain of Glucocorticoid receptor (Homo sapiens) (P04150 whole entry, looked up): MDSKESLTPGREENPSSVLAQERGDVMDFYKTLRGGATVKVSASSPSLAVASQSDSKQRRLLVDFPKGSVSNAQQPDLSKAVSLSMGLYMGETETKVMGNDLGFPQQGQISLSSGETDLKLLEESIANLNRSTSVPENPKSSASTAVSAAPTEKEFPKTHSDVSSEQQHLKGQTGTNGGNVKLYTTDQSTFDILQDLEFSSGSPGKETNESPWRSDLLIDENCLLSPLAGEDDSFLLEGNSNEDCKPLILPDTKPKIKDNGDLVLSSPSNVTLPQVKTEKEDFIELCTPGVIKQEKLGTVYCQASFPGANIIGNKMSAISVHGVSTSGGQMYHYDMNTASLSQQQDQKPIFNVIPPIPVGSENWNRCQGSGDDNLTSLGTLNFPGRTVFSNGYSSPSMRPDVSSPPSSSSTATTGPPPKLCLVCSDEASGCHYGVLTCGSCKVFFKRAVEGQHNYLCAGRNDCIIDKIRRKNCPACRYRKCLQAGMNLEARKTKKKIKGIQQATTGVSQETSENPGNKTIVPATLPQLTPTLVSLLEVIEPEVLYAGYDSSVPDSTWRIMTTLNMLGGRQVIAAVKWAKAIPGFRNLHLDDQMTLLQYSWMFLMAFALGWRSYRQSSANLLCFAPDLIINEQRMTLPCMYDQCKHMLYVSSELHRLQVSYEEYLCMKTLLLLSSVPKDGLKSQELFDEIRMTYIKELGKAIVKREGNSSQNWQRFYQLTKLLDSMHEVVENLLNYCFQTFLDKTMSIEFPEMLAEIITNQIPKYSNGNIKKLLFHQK
Chain of Peroxisome proliferator-activated receptor alpha (Homo sapiens) (Q07869 whole entry, looked up): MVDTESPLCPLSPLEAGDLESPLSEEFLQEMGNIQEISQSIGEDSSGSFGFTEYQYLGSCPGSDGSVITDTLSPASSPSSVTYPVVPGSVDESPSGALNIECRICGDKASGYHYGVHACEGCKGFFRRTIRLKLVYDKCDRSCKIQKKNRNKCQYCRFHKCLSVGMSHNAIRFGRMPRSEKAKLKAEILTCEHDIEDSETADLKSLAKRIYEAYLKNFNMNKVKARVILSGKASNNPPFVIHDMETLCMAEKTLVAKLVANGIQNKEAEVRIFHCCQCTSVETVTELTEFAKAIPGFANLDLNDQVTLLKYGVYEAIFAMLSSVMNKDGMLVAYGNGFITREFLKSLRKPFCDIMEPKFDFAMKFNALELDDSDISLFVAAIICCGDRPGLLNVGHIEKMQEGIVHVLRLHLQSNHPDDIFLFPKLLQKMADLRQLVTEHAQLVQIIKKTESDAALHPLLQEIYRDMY

Consider `CC1(C)[C@H](C(=O)O[C@H](C#N)c2cccc(Oc3ccccc3)c2)[C@@H]1/C=C(\Cl)C(F)(F)F`, for which the Potency result in experiment [1], in [6], in experiment [8], in experiment [9] and in experiment [17] was “inactive” in each case. Also, the activation was -0.137% (inactive) in [2]; 16% (inactive) in [3]; 1.92% (inactive) in [13]; -0.133% (inactive) in [14]; 0.227% (inactive) in [15]. Also, the compound was called inactive in experiment [4] and in experiment [7]. Further, the max response in [5] is -6.46%; in experiment [10], -6.94%; in [11], -28.2% (inactive); in experiment [16], -0.66% (inactive); in experiment [18] it was -24% (inactive); in [19], -15% (inactive). Further, the activity change % (negative = inhibition) in experiment [12] was 3.81% (inactive).

On to `CCc1cc(C)cc(CC)c1-c1c(OC(=O)C(C)(C)C)n2n(c1=O)CCOCC2`, for which the Potency result in experiment [1], in experiment [6], in [8], in experiment [9], in experiment [17] and in [20] was “inactive” in each case. For the same compound, the activation was 2.69% (inactive) in experiment [2]; -0.342% (inactive) in experiment [3]; -4.38% (inactive) in experiment [13]; -1.54% (inactive) in experiment [14]; 2.1% (inactive) in [15]. For the same compound, the call in [4] was inactive. The max response was 34.5% in [5]; 0.581% in experiment [10]; 4.99% (inactive) in experiment [11]; 0.802% (inactive) in experiment [18]; -3.66% (inactive) in experiment [19]. In addition, the activity change % (negative = inhibition) in experiment [12] was -5.07% (inactive).

For the compound `O=[N+]([O-])c1ccc2ccc3cccc4ccc1c2c34`, the activation was -22% (inactive) in experiment [3] and 2.13% (inactive) in experiment [15]. Also, in experiment [7], the result was inactive. The Potency result in [8] and in experiment [20] was “inactive” in each case. Moreover, in experiment [12], the activity change % (negative = inhibition) is -20.5% (inactive). The max response in [16] is -0.269% (inactive); in experiment [18], -9.82% (inactive); in experiment [19], -25% (inactive).

Take `CCCOCC(=Nc1ccc(Cl)cc1C(F)(F)F)n1ccnc1`: the Potency entry in experiment [1], in [6], in experiment [8], in [9] and in experiment [20] was “inactive” throughout. Also, the activation was -0.0346% (inactive) in [2]; -3.28% (inactive) in experiment [3]; -5.04% (inactive) in [13]; -1.47% (inactive) in [14]; 14% (inactive) in experiment [15]. Also, the result in experiment [4] and in [7] was inactive. For the same compound, the max response in experiment [5] was 18.7%; in experiment [16], 9.44% (inactive); in experiment [18], -4.06% (inactive); in experiment [19], -21.5% (inactive). Further, the Potency in experiment [17] was 61.1 µM (active).

With `CCS(=O)(=O)c1cccnc1S(=O)(=O)NC(=O)Nc1nc(OC)cc(OC)n1`, the Potency entry in experiment [1], in experiment [6], in experiment [9] and in [20] was “inactive” throughout. The activation in experiment [2] was 0.0623% (inactive); in experiment [3], -0.845% (inactive); in experiment [13], -3.66% (inactive); in experiment [14] it was -1.37% (inactive). Besides, the compound was classed as inactive in experiment [4] and in experiment [7]. In addition, the max response in experiment [5] was -45%; in experiment [10], -3.64%; in experiment [11] it was 8.72% (inactive); in experiment [18], 15.3% (inactive); in experiment [19], -6.2% (inactive). Moreover, the Potency in experiment [15] is 31.6 µM (active).

Consider `CCOP(=S)(OCC)SC(CCl)N1C(=O)c2ccccc2C1=O` (stereo not drawn), for which the outcome in [4] and in [7] was inactive. Moreover, the max response is 51.4% in [5]; 3.14% in [10]; 7.55% (inactive) in [11]; -0.704% (inactive) in [16]; -13.6% (inactive) in experiment [18]. In addition, the Potency result in experiment [6], in [9] and in experiment [20] was “inactive” in each case. Besides, the activity change % (negative = inhibition) in [12] was 7.21% (inactive). For the same compound, the activation in [13] was -5.87% (inactive); in [14] it was -1.92% (inactive); in [15] it was 0.999% (inactive).

The values are drawn from PubChem BioAssay (NCATS).
